Experiment in all cases: growth AUC relative to DMSO control (median of replicates) (fraction); higher = more growth (less inhibition), active = hit call of the paper
Common to all, as to conditions: 20 µM; 24 h

Assay [1] has as its system Akkermansia muciniphila. The essentials: (§1)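 In round-bottom 96-well plates sealed with pierced gas-permeable seals, gut bacterial monocultures in mGAM were grown anaerobically at 37 °C from OD600 0.05 with 20 µM compound (1% DMSO). OD600 readings were taken hourly for 24 h, and the minimum OD was set to 0. Area under the growth curve was then normalised to the plate median of solvent-only wells, or to row and column medians on the industrial chemical plate. The value given is the median of three biological replicates grown on separate days.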

The subject of assay [2] is Bacteroides caccae. The method in brief: as §1
In assay [3] the test system is Bacteroides clarus. The method in brief:
as §1

The test system of assay [4] is Bacteroides dorei. The method in brief: as §1
Assay [5] concerns Bacteroides stercoris. The essentials: as §1
For assay [6], the system named is Bacteroides thetaiotaomicron. The method in brief: as §1
Assay [7] has as its system Bacteroides uniformis. The essentials:
as §1

In assay [8] the test system is Bifidobacterium longum subsp. longum. The method in brief: as §1
Assay [9] concerns Clostridium difficile. The method in brief: as §1
Assay [10] has as its system Collinsella aerofaciens. The essentials:
as §1

Unmarked numbers belong to inactive results.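 How the source made its calls: active = AUC reduced over 20% with Padj below 0.05 in at least 2 of 3 replicates; inactive = otherwise.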

With `CCO/N=C(\CC)C1=C(O)CC(c2c(C)cc(C)cc2C)CC1=O` (stereo not given), the “growth AUC” value in assay [1] is 1.1; in assay [2] it was 0.821; in assay [3] it was 1; in assay [4], 0.999; in assay [5], 0.97; in assay [6] it was 0.986. Besides, the “growth AUC” value is 0.962 in assay [7], 1.05 in assay [8], 0.969 in assay [9] and 0.943 in assay [10].
With `CC1(C)[C@H](/C=C(\Cl)C(F)(F)F)[C@@H]1C(=O)O[C@@H](C#N)c1cccc(Oc2ccccc2)c1`, the “growth AUC” value in assay [1] was 1.14; in [2] it was 0.983; in [3], 0.994; in [4], 0.972; in assay [5], 0.971; in assay [6], 0.997. Further, the “growth AUC” value was 0.984 in assay [7], 0.963 in assay [8], 0.988 in assay [9] and 0.932 in assay [10].
On to `Oc1c(Cl)c(Cl)cc(Cl)c1Cl`, for which the “growth AUC” value in [1] was 0.834; in [2], 0.81; in assay [3], 0.726 (active); in [4], 0.758; in assay [5] it was 0.684; in assay [6], 0.794. For the same compound, the “growth AUC” value in [7] was 0.636 (active); in assay [8], 0.974; in assay [9] it was 0.941; in assay [10], 0.941.
`CP(=O)(O)CC(=O)O`: the “growth AUC” value in [1] was 1.01; in [2] it was 0.959; in assay [3], 0.96; in assay [4], 1.02; in assay [5], 0.929; in assay [6], 0.992. Also, the “growth AUC” value in assay [7] was 0.997; in assay [8], 1.04; in assay [9] it was 1.1; in assay [10], 1.04.
With `Cc1cnc(C2=NC(C)(C(C)C)C(=O)N2)c(C(=O)O)c1` (stereo not given), the “growth AUC” value is 1.05 in [1]; 0.987 in assay [2]; 0.993 in assay [3]; 1.02 in assay [4]; 0.976 in assay [5]; 1.01 in assay [6]. Besides, the “growth AUC” value in [7] is 1.01; in assay [8], 1.03; in [9], 1.01; in assay [10], 1.02.
With `OC(c1ccc(Cl)cc1)(c1cncnc1)c1ccccc1Cl` (stereo not given), the “growth AUC” value in assay [1] is 0.992; in assay [2], 0.89; in [3], 0.887; in [4], 0.893; in [5], 0.686; in assay [6], 0.503 (active). Also, the “growth AUC” value in [7] is 0.632 (active); in [8], 0.921; in assay [9], 1.01; in assay [10] it was 0.984.
Consider `COP(=S)(OC)SCC(=O)N(c1ccc(Cl)cc1)C(C)C`, for which the “growth AUC” value in assay [1] is 0.942; in assay [2], 0.983; in [3], 0.965; in assay [4], 0.965; in assay [5], 1.03; in assay [6] it was 0.929. In addition, the “growth AUC” value in assay [7] was 0.912; in assay [8] it was 1.02; in [9] it was 1.01; in assay [10] it was 0.993.
`CC[C@H]1CCCC(O[C@H]2CC[C@H](N(C)C)[C@@H](C)O2)[C@@H](C)C(=O)C2=C[C@@H]3[C@@H](C=C(C)[C@@H]4C[C@@H](O[C@@H]5O[C@@H](C)[C@H](OC)[C@@H](OC)[C@H]5OC)C[C@@H]34)[C@@H]2CC(=O)O1.CC[C@H]1CCCC(O[C@H]2CC[C@H](N(C)C)[C@@H](C)O2)[C@@H](C)C(=O)C2=C[C@@H]3[C@@H](C=C[C@@H]4C[C@@H](O[C@@H]5O[C@@H](C)[C@H](OC)[C@@H](OC)[C@H]5OC)C[C@@H]34)[C@@H]2CC(=O)O1` (stereo not given in full): the “growth AUC” value in assay [1] is 0.986; in [2], 1.01; in assay [3] it was 0.979; in assay [4], 1.04; in assay [5], 0.888; in assay [6], 1. For the same compound, the “growth AUC” value was 0.987 in assay [7], 0.889 in [8], 1.03 in [9] and 0.958 in [10].
Turning to `CC(C)c1ccc(NC(=O)N(C)C)cc1`, the “growth AUC” value in assay [1] was 1.04; in [2], 0.978; in assay [3] it was 0.987; in assay [4], 1.02; in assay [5] it was 0.937; in assay [6], 1.02. In addition, the “growth AUC” value in [7] is 1.02; in [8], 1.18; in assay [9], 0.995; in assay [10], 0.947.
Turning to `CCOP(=S)(OCC)SCS(=O)(=O)C(C)(C)C`, the “growth AUC” value in [1] is 0.89; in assay [2] it was 1.02; in [3], 0.944; in assay [4], 0.994; in assay [5], 0.976; in assay [6], 1.01. Besides, the “growth AUC” value is 1.01 in assay [7], 0.966 in assay [8], 0.98 in assay [9] and 1.02 in assay [10].
For `CCOc1cc(Oc2ccc(C(F)(F)F)cc2Cl)ccc1[N+](=O)[O-]`, the “growth AUC” value is 1.08 in [1]; 0.966 in assay [2]; 1.01 in assay [3]; 0.917 in assay [4]; 0.905 in assay [5]; 1.01 in [6]. In addition, the “growth AUC” value in assay [7] is 0.992; in assay [8], 1.03; in assay [9], 0.993; in assay [10], 0.881.
With `O=[N+]([O-])NC1=NCOCN1Cc1cnc(Cl)s1`, the “growth AUC” value in assay [1] was 1.23; in [2], 0.994; in assay [3], 1.04; in [4] it was 1.01; in assay [5], 1.19; in assay [6], 0.979. Besides, the “growth AUC” value is 0.964 in assay [7], 0.917 in [8], 0.999 in assay [9] and 0.971 in assay [10].
Turning to `O=C1C(Cl)=C(Cl)C(=O)c2ccccc21`, the “growth AUC” value is 0.907 in assay [1]; 0.987 in assay [2]; 0.987 in assay [3]; 0.958 in [4]; 0.962 in assay [5]; 0.996 in assay [6]. In addition, the “growth AUC” value was 0.986 in assay [7], 0.904 in assay [8], 0.912 in assay [9] and 0.988 in [10].
Take `N#Cc1cc(I)c(O)c(I)c1`: the “growth AUC” value is 0.914 in assay [1]; 0.802 in assay [2]; 0.76 (active) in [3]; 0.776 in assay [4]; 0.939 in assay [5]; 0.919 in assay [6]. The “growth AUC” value in [7] was 0.799 (active); in assay [8] it was 0.941; in assay [9] it was 0.919; in assay [10] it was 1.04.

The record behind these values is the supplement of paper PMC12669032.
